Most compounds without a hit are left out; they make up all but 1.3% or so of the library.
KCNH2 3.1 block = blocks the human KCNH2 3.1 channel isoform; U2OS KCNH2 3.1, thallium flux FluxOr; hits give low values; activity change, % (tested at about 1.8 µM); 0.95% of 340,000 active;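 active = maximum activity change below -70%; inconclusive = maximum activity change from -70% to -50%; inactive = maximum activity change above -50%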;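 note: thallium influx rate constant from kinetic fluorescence after stimulation buffer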
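Steps: virus added to U2OS suspension (4 h, RT, dark); medium with 10% FBS added, cells plated, 37 C overnight; FluxOr/Red40 loading buffer 45 min RT; stimulation buffer, 2 min kinetic read; rate constant normalized.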
hERG WT inh = inhibitors of human wildtype KCNH2 potassium channel; Q12809; 0.37% of 340,000 active; activity change, % at 1.84 µM; AID 720551; U2OS, BacMam KCNH2, thallium flux FluxOr; hits give low values;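 active = maximum activity change below -70%; inconclusive = maximum activity change between -70% and -50%; inactive = maximum activity change above -50%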
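U2OS cells transduced with wild-type KCNH2 virus are loaded with FluxOr dye for 45 min, and thallium flux is measured in kinetic reads before and after stimulation buffer. Rate constants are normalized to DMSO controls.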
TRPV1 ag = activates the human vanilloid receptor TRPV1; Q8NER1; activation, % at 8.33 µM; AID 540275; TRPV1-expressing cells, Fluo-8 calcium influx, agonist mode; 0.19% of 320,000 active; in the data active = activation above about 80%; inconclusive = between about 30% and that limit
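Fluo-8 calcium influx in TRPV1-expressing cells, kinetic read (ex 480/em 520 nm). Compound added and read 3 min for agonist activity, followed by capsaicin at EC20 final and 2 min further read for enhancement.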
TRPV1 PAM = human TRPV1 potentiation. Q8NER1. TRPV1-expressing cells, Fluo-8 calcium influx, capsaicin EC20 potentiation. potentiation, % at 8.33 µM. 0.02% of 320,000 active. AID 540277; in the data active = potentiation above about 80%; inconclusive = between about 30% and that limit
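Cells expressing TRPV1 were dye-loaded with Fluo-8 and read kinetically: 10 s baseline, 3 min after compound (agonist portion), then 2 min after EC20 capsaicin (allosteric enhancer portion). Calcium-bound dye fluorescence at 480/520 nm.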
MBNL1-CUG inh = blocks human MBNL1 binding to CUG repeat RNA | TR-FRET MBNL1-His/biotin-(CUG)12 binding, 665/545 ratio | Potency, µM (doses to about 57.5 µM), hits mostly inhibitors | 0.036% of 280,000 active | AID 2675; active = well fitted inhibition curve with a large enough effect in the signal ratio, with a control signal flat, not every such curve was filed as active; inconclusive = small, poorly fitted or top-dose-only effect, or effect the other way, or a change in a side signal; inactive = no such curve, though single readings can be large or run the other way; the % refers to the signal ratio
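Inhibition of protein-RNA binding appears as loss of TR-FRET between terbium anti-His antibody on MBNL1-His and streptavidin-XL665 on biotin-(CUG)12. Activity is normalized to buffer-only and uninhibited-complex controls.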
A number is an active result; i = inactive; ? = inconclusive; nt = no result given.

SMILES	KCNH2 3.1 block	hERG WT inh	TRPV1 ag	TRPV1 PAM	MBNL1-CUG inh
CC(C)CNC(=O)c1cccc(NC(=O)Cc2ccc(Cl)cc2)c1	i	i	i	i	nt
COc1cc(CN2CCC(CO)(Cc3cccc(C(F)(F)F)c3)CC2)ccc1F	i	i	i	i	i
Cc1cccc(OC(C)C(=O)Nc2ccc(S(=O)(=O)N3CCCC3)cc2)c1 (configuration not stated)	-188	i	?	i	i
CCOCCCNC(=O)CN1C(=O)CSc2ccccc21	-72	i	i	i	i
Cc1cc(NC(=O)CCCN2C(=O)c3cccnc3C2=O)ccc1Br	-72.0	i	i	i	?
CC1=C(C#N)C(C)(C)C(C#N)=C(C)N1	i	i	nt	nt	nt
COC(=O)c1c(NC(=O)Cc2ccccc2)sc(C)c1C	i	i	i	i	i
CC(=O)c1cccn1S(=O)(=O)c1ccccc1	i	i	i	i	i
Cc1ccc(S(=O)(=O)c2nnn3c2nc(NC2CCN(Cc4ccccc4)CC2)c2ccccc23)cc1C	-81	i	i	i	i
Cc1ccc(-n2c(SCC(=O)Nc3ccc4c(c3)OCO4)nnc2-c2cccs2)cc1	?	-154	i	i	i
CCCCCC(=O)Nc1sc(C)c(C)c1C#N	i	i	i	i	i
O=C(COC(=O)Cc1c(F)cccc1Cl)NCc1ccc2c(c1)OCO2	i	i	nt	nt	nt
COc1ccc(CN2CCC(n3nccc3NC(=O)c3cccc(F)c3)CC2)cc1O	-109.9	-109.5	i	i	i
O=C(Nc1ccc2c(c1)OCO2)C1CCN(C(=O)CSc2ncnc3ccccc23)CC1	i	i	81	i	i
COc1ccc(NC(=O)CSCC(=O)Nc2cc(Cl)ccc2N2CCCC2)cc1	i	i	i	i	i
O=C(Nc1ccnn1C1CCN(CCCc2ccccc2)CC1)c1cccc(F)c1	-104.2	-89.5	i	i	i
O=C(O)CCCCCNC(=O)OCC1c2ccccc2-c2ccccc21	i	i	i	i	i
Cc1ccc(S(=O)(=O)CC2CSc3nnc(C)c(=O)n32)cc1 (configuration not stated)	-93	i	i	i	i
CCOc1cccc(C2/C(=C(/O)c3ccc4c(c3)CC(C)O4)C(=O)C(=O)N2CCCn2ccnc2)c1 (configuration not stated)	i	i	i	i	i
O=C(COC(=O)/C=C/c1ccc(OC(F)F)cc1)Nc1cccc(S(=O)(=O)N2CCCC2)c1	-85	i	i	i	nt
Cc1cc(NC(=O)c2ccc(-c3ccccc3[N+](=O)[O-])o2)no1	i	i	nt	nt	nt
Cc1cccc2[nH]c(SCC(=O)N3CCOCC3)nc12	i	i	i	i	i
C=CCSc1ncc(CO)n1Cc1ccccc1	i	i	i	i	i
O=C(NC12CC3CC(CC(C3)C1)C2)c1ccccc1	i	i	i	i	i
CC1C/C(=C/c2cccn2C)C(=O)/C(=C/c2cccn2C)C1 (configuration not stated)	i	i	100.2	i	?
SMILES	KCNH2 3.1 block	hERG WT inh	TRPV1 ag	TRPV1 PAM	MBNL1-CUG inh
Clc1cccc(Cl)c1Cn1nnc(N2CCCC2)n1	i	-138.1	i	?	i
Nn1c(=S)[nH]c2sc3c(c2c1=O)CCCC3	i	i	nt	nt	nt
Cc1cccc(CN2CCCC(C(=O)Nc3ccccc3Oc3cccnc3)C2)c1 (configuration not stated)	i	i	i	i	i
O=C(COC(=O)C1CC2CCCC(C1)C2=O)NNC(=O)c1ccccc1F (configuration not stated)	i	i	i	i	nt
COc1ccc(C(c2c(C)n(C)n(-c3ccccc3)c2=O)c2c(C)n(C)n(-c3ccccc3)c2=O)cc1OC	i	i	i	i	i
CCN(CCCNc1cc2c(c(N)c1S(=O)(=O)O)C(=O)c1ccccc1C2=O)c1ccccc1	i	i	nt	nt	nt
N=c1c(C(=O)NC2CCCC2)cc2c(=O)n3ccccc3nc2n1Cc1ccccc1	-77.1	i	?	i	?
CCOc1ccc2[nH]c(=O)c(CN(CCO)C(=O)CC)cc2c1	i	i	i	i	i
CCOC(=O)c1cnc(SCc2cccc3ccccc23)nc1N	-133	i	i	i	i
CC1(c2ccc3ccccc3c2)CCC(=O)O1 (configuration not stated)	i	-105	nt	nt	nt
COc1ccc([C@H]2CC(=O)C=C(c3cccc(C(F)(F)F)c3)C2)cc1	-75	i	?	i	nt

Source: PubChem
